According to PubChem BioAssay (NCATS):
Values joined by “and” are separate entries in the source; they are usually repeats but may differ in a detail not shown here. Equal values may be shown once. Inconclusive results are not listed. Where a call stands in place of a potency, no number is given. Active and inactive are the calls of the source. The call rests on the fitted dose curve; in most records, active means well fitted curve in the direction sought with a large enough effect; inconclusive means small, poorly fitted or top-dose-only effect, or another doubt; inactive means no such curve, though single readings can be large; an effect the other way counts as inactive or inconclusive.

Key:
[1] = qHTS of pediatric cancer cell lines to identify multiple opportunities for drug repurposing: Primary screen for U-2 OS cells (AID 1347096); further: nearly all actives have a fitted effect of over 50% in size; further: potency means the concentration at half of the fitted maximal effect
Method in brief: (§1)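 Cells (500-1,000/well) rested 5 h, then received compounds for 48 h; metabolically active cells were measured by CellTiter-Glo luminescence. Final concentrations spanned up to 46 µM (MIPE, 11-point) or 0.59 nM-46 µM (NPC, 8-point) in primary screens, 11-point in follow-ups.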

[2] = qHTS of pediatric cancer cell lines to identify multiple opportunities for drug repurposing: Primary screen for Saos-2 cells (AID 1347097); further: nearly all actives have a fitted effect of over 40% in size; further: potency means the concentration at half of the fitted maximal effect
Method in brief: (§2)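 ATP-based luminescence (CellTiter-Glo) quantifies viability after a 48-hour exposure. Compounds are dosed across 8 or 11 final concentrations; DMSO and 2.3 µM bortezomib serve as controls.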

[3] = qHTS of pediatric cancer cell lines to identify multiple opportunities for drug repurposing: Primary screen for SK-N-SH cells (AID 1347098); further: nearly all actives have a fitted effect of over 65% in size; further: potency means the concentration at half of the fitted maximal effect
Method in brief: as §1

[4] = qHTS of pediatric cancer cell lines to identify multiple opportunities for drug repurposing: Primary screen for LAN-5 cells (AID 1347100); further: potency means the concentration at half of the fitted maximal effect
Method in brief: as §1

[5] = qHTS of pediatric cancer cell lines to identify multiple opportunities for drug repurposing: Primary screen for BT-12 cells (AID 1347101); further: nearly all actives have a fitted effect of over 25% in size; further: potency means the concentration at half of the fitted maximal effect
Method in brief: as §1

[6] = qHTS of pediatric cancer cell lines to identify multiple opportunities for drug repurposing: Primary screen for Rh18 cells (AID 1347102); further: nearly all actives have a fitted effect of over 65% in size; further: potency means the concentration at half of the fitted maximal effect
Method in brief: as §1

[7] = qHTS of pediatric cancer cell lines to identify multiple opportunities for drug repurposing: Primary screen for OHS-50 cells (AID 1347103); further: nearly all actives have a fitted effect of over 40% in size; further: potency means the concentration at half of the fitted maximal effect
Method in brief: as §1

[8] = qHTS of pediatric cancer cell lines to identify multiple opportunities for drug repurposing: Primary screen for RD cells (AID 1347104); further: nearly all actives have a fitted effect of over 55% in size; further: potency means the concentration at half of the fitted maximal effect
Method in brief: as §2

[9] = qHTS of pediatric cancer cell lines to identify multiple opportunities for drug repurposing: Primary screen for MG 63 (6-TG R) cells (AID 1347105); further: nearly all actives have a fitted effect of over 50% in size; further: potency means the concentration at half of the fitted maximal effect
Method in brief: as §2

[10] = qHTS of pediatric cancer cell lines to identify multiple opportunities for drug repurposing: Primary screen for NB1643 cells (AID 1347099); further: nearly all actives have a fitted effect of over 50% in size
Method in brief: as §2

O=S(=O)(O)CCS
Potency [1]: inactive
Potency [2]: inactive
Potency [3]: inactive
Potency [4]: inactive
Potency [5]: inactive
Potency [6]: inactive
Potency [7]: inactive
Potency [8]: inactive
Potency [9]: inactive

CC[C@H](C)C(=O)O[C@H]1C[C@@H](C)C=C2C=C[C@H](C)[C@H](CC[C@@H]3C[C@@H](O)CC(=O)O3)[C@H]21
Potency [1]: inactive
Potency [2]: 5.9 µM (active)
Potency [3]: 4.86 µM (active) and 19.2 µM (active)
Potency [10]: inactive
Potency [4]: inactive
Potency [5]: 1.23 µM (active) and 3.43 µM (active)
Potency [7]: 6.92 µM (active) and 9.68 µM (active)
Potency [8]: inactive
Potency [9]: 4.22 µM (active) and 4.69 µM (active)

N[C@@H](Cc1ccc(O)c(O)c1)C(=O)O
Potency [1]: inactive
Potency [2]: inactive
Potency [3]: inactive
Potency [4]: inactive
Potency [5]: inactive
Potency [6]: inactive
Potency [7]: inactive
Potency [8]: inactive
Potency [9]: inactive

O=C(O)c1cn(C2CC2)c2cc(N3CCNCC3)c(F)cc2c1=O
Potency [1]: inactive
Potency [2]: inactive
Potency [3]: inactive
Potency [10]: inactive
Potency [4]: inactive
Potency [5]: inactive
Potency [7]: inactive
Potency [8]: inactive
Potency [9]: inactive

C[C@@H]1CN(c2c(F)c(N)c3c(=O)c(C(=O)O)cn(C4CC4)c3c2F)C[C@H](C)N1
Potency [1]: inactive
Potency [2]: inactive
Potency [3]: inactive
Potency [4]: inactive
Potency [5]: inactive
Potency [6]: inactive
Potency [7]: inactive
Potency [8]: inactive
Potency [9]: inactive

CC(C)(C)C(=O)OCOP(=O)(COCCn1cnc2c(N)ncnc21)OCOC(=O)C(C)(C)C
Potency [1]: inactive
Potency [2]: 26.6 µM (active) and 23.5 µM (active)
Potency [3]: 15.4 µM (active) and 27.1 µM (active)
Potency [4]: 16.6 µM (active)
Potency [5]: 11 µM (active) and 17.2 µM (active)
Potency [6]: inactive
Potency [7]: 6.17 µM (active) and 30.6 µM (active)
Potency [8]: 23.5 µM (active)
Potency [9]: inactive

CC1(C)[C@H](C(=O)O)N2C(=O)C[C@H]2S1(=O)=O
Potency [1]: inactive
Potency [2]: inactive
Potency [3]: inactive
Potency [10]: inactive
Potency [4]: inactive
Potency [5]: inactive
Potency [7]: inactive
Potency [8]: inactive
Potency [9]: inactive

C[C@@H](CN1CC(=O)NC(=O)C1)N1CC(=O)NC(=O)C1
Potency [1]: inactive
Potency [2]: inactive
Potency [3]: inactive
Potency [4]: 4.18 µM (active)
Potency [5]: inactive
Potency [6]: inactive
Potency [7]: inactive
Potency [9]: inactive

Cc1ncc([N+](=O)[O-])n1CCO
Potency [1]: inactive
Potency [2]: inactive
Potency [3]: inactive
Potency [10]: inactive
Potency [4]: inactive
Potency [5]: inactive
Potency [6]: inactive
Potency [7]: inactive
Potency [8]: inactive
Potency [9]: inactive

CO[C@@H]1[C@@H](OC(N)=O)[C@@H](O)[C@H](Oc2ccc3c(O)c(NC(=O)c4ccc(O)c(CC=C(C)C)c4)c(=O)oc3c2C)OC1(C)C
Potency [1]: inactive
Potency [2]: inactive
Potency [3]: inactive
Potency [10]: inactive
Potency [4]: inactive
Potency [5]: inactive
Potency [6]: inactive
Potency [7]: inactive
Potency [8]: inactive
Potency [9]: inactive

CN1CCCC(n2nc(Cc3ccc(Cl)cc3)c3ccccc3c2=O)CC1 (configuration not stated)
Potency [1]: 9.35 µM (active)
Potency [2]: 2.35 µM (active)
Potency [3]: 27.3 µM (active) and 4.82 µM (active)
Potency [4]: 0.662 µM (active)
Potency [5]: 2.73 µM (active)
Potency [6]: 1.48 µM (active)
Potency [7]: 27.6 µM (active) and 968 nM (active)
Potency [8]: 5.9 µM (active)

COCCCOc1cc(C[C@@H](C[C@H](N)[C@@H](O)C[C@H](C(=O)NCC(C)(C)C(N)=O)C(C)C)C(C)C)ccc1OC
Potency [1]: inactive
Potency [2]: inactive
Potency [3]: inactive
Potency [10]: inactive
Potency [4]: inactive
Potency [5]: inactive
Potency [6]: inactive
Potency [7]: inactive
Potency [8]: inactive
Potency [9]: inactive

O=C(O)CCn1c2c(c3ccccc31)C[C@H](NS(=O)(=O)c1ccc(F)cc1)CC2
Potency [1]: inactive
Potency [2]: inactive
Potency [3]: inactive
Potency [10]: inactive
Potency [4]: inactive
Potency [5]: inactive
Potency [6]: inactive
Potency [7]: inactive
Potency [8]: inactive
Potency [9]: inactive

CCN(CC)CCn1c(=O)c(Cc2ccc(OC)cc2)nc2ccccc21
Potency [1]: inactive
Potency [2]: inactive
Potency [3]: inactive
Potency [4]: inactive
Potency [5]: inactive
Potency [6]: inactive
Potency [7]: inactive
Potency [8]: inactive
Potency [9]: inactive

CC(N)C12CC3CC(CC(C3)C1)C2 (configuration not stated)
Potency [1]: inactive
Potency [2]: inactive
Potency [3]: inactive
Potency [10]: inactive
Potency [4]: inactive
Potency [5]: inactive
Potency [6]: inactive
Potency [7]: inactive
Potency [8]: inactive
Potency [9]: inactive

OC(Cn1cncn1)(Cn1cncn1)c1ccc(F)cc1F
Potency [1]: inactive
Potency [2]: inactive
Potency [3]: inactive
Potency [10]: inactive
Potency [4]: inactive
Potency [5]: inactive
Potency [6]: inactive
Potency [7]: inactive
Potency [8]: inactive
Potency [9]: inactive

Cn1nnc2c(C(N)=O)ncn2c1=O
Potency [1]: inactive
Potency [2]: inactive
Potency [3]: inactive
Potency [10]: inactive
Potency [4]: inactive
Potency [5]: inactive
Potency [6]: inactive
Potency [7]: inactive
Potency [8]: inactive
Potency [9]: inactive

CCN(CC)CC#CCOC(=O)C(O)(c1ccccc1)C1CCCCC1 (configuration not stated)
Potency [1]: inactive
Potency [2]: inactive
Potency [3]: inactive
Potency [6]: inactive
Potency [8]: inactive
Potency [9]: inactive

NC1(c2ccc(-c3nc4ccn5c(=O)[nH]nc5c4cc3-c3ccccc3)cc2)CCC1
Potency [1]: inactive
Potency [2]: 10.5 µM (active)
Potency [4]: 3.72 µM (active)
Potency [5]: 21.7 µM (active) and 24.6 µM (active)
Potency [6]: 16.8 µM (active)
Potency [7]: 344 nM (active) and 692 nM (active)
Potency [8]: 16.6 µM (active) and 13.3 µM (active)
Potency [9]: 7.43 µM (active) and 13.3 µM (active)
